Among all 100,000 compounds or so, about 770 (0.77%) were called active. The sample holds actives, similar compounds and a random draw of the others, so the mix is not that of the screen. Values without a mark were called inactive. No stated cut-off is given here; in the data, active means inhibition above about 50%; inactive means the rest.
What follows are compounds tested against Gag-Pol polyprotein (Human immunodeficiency virus type 1 group M subtype B (isolate HXB2)) (UniProt P04585) (assay: RNase H inhibition, HIV 1 Gag Pol polyprotein, FRET biochemical assay, screening (AID 372)). Conditions: HIV-1 RT RNase H, FRET RNA/DNA substrate fluorescence; at 10 µM; hits give high values.

| SMILES | inhibition |
| --- | --- |
| O=C(c1cccs1)N1CCN(c2ccc([N+](=O)[O-])cc2)CC1 | 4% |
| COc1cc(/C=N/N2C(=O)C3C4C=CC(C4)C3C2=O)cc(I)c1OC (stereo unspecified) | 0% |
| CCc1ccc(-c2nc3cc(NC(=O)COc4ccc([N+](=O)[O-])cc4)ccc3o2)cc1 | 43% |
| CC(C)(C)C1CCC(C(=O)N/N=C/c2ccc(Cl)s2)CC1 (stereo unspecified) | 5% |
| O=c1oc(/C=C\c2ccccc2)nc2ccc(Cc3ccc4nc(/C=C\c5ccccc5)oc(=O)c4c3)cc12 | 7% |
| COc1cc(/C=c2\sc3nc4c(C)c(C)ccc4n3c2=O)cc(OC)c1O | 58% (active) |
| Cn1c(=O)c2[nH]c(N/N=C(/C#N)C(N)=O)nc2n(C)c1=O | 8% |
| O=C(O)c1cccc(N2C(=O)c3ccc(Br)cc3C2=O)c1 | 1% |
| COc1ccc(-c2nc3ccccc3o2)cc1NC(=S)NC(=O)c1ccccc1C | 53% (active) |
| COc1ccc(/C(N)=N/OC(=O)/C=C/c2ccccc2)cc1 | 15% |
| Cc1ccc2[nH]c(=O)c(C(=O)/C=C\c3ccccc3)c(-c3ccccc3)c2c1 | 45% |
| O=C(/C=C/c1ccc(-c2ccccc2[N+](=O)[O-])o1)Nc1ccc(-c2nc3ccccc3o2)cc1 | 45% |
| CCCC1=C(C(=O)OCC)C(c2cc(C)c(OC)cc2C)C(C#N)=C(N)O1 (stereo unspecified) | 2% |
| O=C(Nc1ccc(S(=O)(=O)Nc2ncccn2)cc1)c1cccnc1 | 8% |
| Cc1ccccc1COc1ccc(C=C2C(=O)NC(=S)NC2=O)cc1 | 60% (active) |
| CCCC(=O)Nc1ccc(NC(=O)c2ccccc2[N+](=O)[O-])cc1 | 7% |
| Cc1ccc2oc(-c3ccc(NC(=O)c4ccc(C)c([N+](=O)[O-])c4)cc3)nc2c1 | 0% |
| CCCOc1ccc2ccccc2c1C=C1C(=O)NC(=S)NC1=O | 23% |
| CCOc1ccc(-n2sc3c(c2=S)-c2cc(C)ccc2N(Cc2ccccc2)C3(C)C)cc1 | 32% |
| NC(N)=NS(=O)(=O)c1ccc(NC(=S)Nc2ccccc2)cc1 | 6% |
| CCOC(=O)c1sc(N/N=C/c2ccccc2C(F)(F)F)nc1C | 15% |
| CS(=O)(=O)N(Cc1ccc(C(=O)Nc2ccccc2C(=O)O)cc1)c1ccccc1 | 4% |
| CCOc1ccccc1N1COc2ccc3ccccc3c2C1 | 14% |
| COc1ccc(N2C(=O)/C(=C/c3ccc(-c4ccc([N+](=O)[O-])cc4Cl)o3)SC2=S)cc1 | 18% |
| COc1ccc(C(=O)Nc2sc3c(c2C(N)=O)CCCC3)cc1 | 17% |
| COC(=O)c1c(NC(=O)c2ccccc2Br)sc(C)c1C | 23% |

| SMILES | inhibition |
| --- | --- |
| Cc1ccccc1/C=N/NC(=O)Nc1ccccc1 | 16% |
| CC(=O)Nc1ccc(NC(=O)c2cc(Cl)ccc2Cl)cc1 | 6% |
| O=c1nc(/C=C/c2ccc(-c3ccc(F)c(Cl)c3)o2)cc(C(F)(F)F)[nH]1 | 48% |
| CN1C(=O)/C(=C/c2ccc(O)c(O)c2)SC1=S | 83% (active) |
| O=C(Cc1ccc(Cl)cc1)Nc1ccc2oc(-c3cccc(Cl)c3)nc2c1 | 52% (active) |
| Cn1c(-c2ccc(-c3nc4cnccc4n3C)cc2)nc2cnccc21 | 70% (active) |
| CCc1c(C)sc(NC(=O)C2CCCCC2C(=O)O)c1C#N (stereo unspecified) | 75% (active) |
| Cc1ccc(/C=C2\SC(=S)N(CCC(=O)Nc3ccc(S(N)(=O)=O)cc3)C2=O)cc1 | 57% (active) |
| COc1cc(/C=C2/SC(=S)NC2=O)ccc1OC(C)C | 1% |
| CC(NC(=O)CSCc1ccc(Cl)cc1)c1ccccc1 (stereo unspecified) | 6% |
| CC1=NN(c2ccc(S(N)(=O)=O)cc2)C(=O)/C1=C\c1ccc(-c2ccc(S(N)(=O)=O)cc2)o1 | 32% |
| COc1ccc(NC(=NCCc2ccccc2)SC2CC(=O)N(c3ccc(F)cc3)C2=O)cc1 (stereo unspecified) | 9% |
| CC1=NN(c2ccc(S(N)(=O)=O)cc2)C(=O)/C1=C\c1ccc(-c2ccc(Br)cc2)o1 | 59% (active) |
| Cc1ccc(N=C(NO)C(=Nc2ccc(C)c(C)c2)NO)cc1C | 23% |
| Cc1ccc(-n2nc3cc(C)c(NC(=O)c4cccc([N+](=O)[O-])c4C)cc3n2)cc1 | 51% (active) |
| O=C(NNC(=O)c1cccc(C(=O)NNC(=O)c2ccc(Br)cc2)c1)c1ccc(Br)cc1 | 53% (active) |
| Brc1ccc(N2COc3ccc4ccccc4c3C2)cc1 | 18% |
| CCOC(=O)C1=C(C)N=c2s/c(=C\c3ccc(-c4cc(C)c(C)c([N+](=O)[O-])c4)o3)c(=O)n2C1c1ccc(OC)cc1 (stereo unspecified) | 55% (active) |
| CCCCNCCCCCCOc1ccc(Cl)cc1Cl | 10% |
| COc1ccc2ccccc2c1/C=C1\C(=O)NC(=O)N(Cc2ccccc2)C1=O | 40% |
| Cc1cc(I)ccc1NC(=O)c1ccc(-c2ccccc2[N+](=O)[O-])o1 | 49% |
| O=C1NC(=S)N/C1=C/c1ccc(-c2cc([N+](=O)[O-])ccc2Cl)o1 | 50% (active) |
| CN(C)c1ccc(C(c2c[nH]c3ccccc23)c2c[nH]c3ccccc23)cc1 | 23% |
| COc1cc(/C=C2\SC(=S)N(NC(=O)c3ccccc3Br)C2=O)ccc1O | 18% |
| Cc1ccc(N(CC(=O)O)S(=O)(=O)c2ccccc2)cc1Cl | 4% |
| COc1cc(/C=C2\SC(=S)NC2=O)cc(Cl)c1OS(=O)(=O)c1ccccc1 | 11% |

| SMILES | inhibition |
| --- | --- |
| COc1ccc(-c2nc(-c3ccccn3)no2)cc1OC | 10% |
| CC(=O)Nc1ccc(NS(=O)(=O)c2ccc(C)cc2C)cc1 | 2% |
| CSc1nc(C)c(C(C)=O)cc1C#N | 13% |
| Cc1ccc2cc(C3=C/C(=C\c4c(Cl)cccc4Cl)C(=O)O3)ccc2c1 | 6% |
| Cc1ccc(NS(=O)(=O)c2cc(Cl)ccc2Cl)c(Br)c1 | 51% (active) |
| C=CCn1c(CCCN2C(=O)c3cccc4cccc(c34)C2=O)nnc1SC/C=C/c1ccccc1 | 8% |
| CC1=C(C)/C(=N\S(=O)(=O)c2ccc(C)cc2)C=C(N2CCOCC2)C1=O | 19% |
| CCOC(=O)Cc1csc(NC(=O)COc2c(C)cccc2C)n1 | 5% |
| COc1ccc(/C=C(\C#N)c2nc(-c3ccc(OC)c(OC)c3)cs2)cc1O | 25% |
| Cc1ccc(-n2nc3ccc(NC(=O)/C=C\c4cccc([N+](=O)[O-])c4)cc3n2)cc1 | 59% (active) |
| CN1C(=O)/C(=C/c2cccn2-c2ccc([N+](=O)[O-])cc2)SC1=S | 42% |
| Cc1ccc(-c2noc(-c3cccc(I)c3)n2)cc1 | 7% |
| COc1ccc(C(=O)NC(NC(=O)c2ccc(OC)c(OC)c2)c2ccc(Br)cc2)cc1OC | 6% |
| CCOc1ccc(NC(=S)NC(=O)/C=C/c2ccc(F)cc2)c([N+](=O)[O-])c1 | 84% (active) |
| O=C1NC(=O)/C(=C\c2ccc(Cl)cc2Cl)S1 | 16% |
| CC(C)(C)C(=O)CC(=O)c1ccccc1 | 10% |
| O=C(NCc1ccc(Cl)cc1)c1ccco1 | 0% |
| COc1ccc(C(=O)Nc2ccc(NC(=O)c3ccc(NC(=O)c4ccc(OC)cc4)cc3)cc2)cc1 | 8% |
| Cc1cccc(N2C(=O)NC(=O)/C(=C\C=C\c3ccccc3[N+](=O)[O-])C2=O)c1 | 24% |
| CCOc1ccc(/C=C2\SC(=NCc3ccccc3)N(Cc3ccccc3)C2=O)cc1 | 0% |
| O=C(Nc1ccccc1)c1ccccc1C(=O)OCCCCCc1cccs1 | 1% |
| O=C(N=Nc1c(O)n(CN2CCCCCC2)c2ccc(Br)cc12)c1cccnc1 | 5% |
| CC(=O)N(C1=C(Cl)C(=O)c2ccccc2C1=O)c1ccc(Cl)cc1 | 32% |
| CC(C)c1ccccc1OCCCCN1CCCCC1 | 8% |
| CCOc1ccc(N2C(=O)/C(=C/c3ccc(OCc4cccc(C(=O)O)c4)cc3)C(=O)NC2=S)cc1 | 5% |
| Cc1ccc(OCCOCCN2CCC(C)CC2)cc1 | 15% |

| SMILES | inhibition |
| --- | --- |
| Ic1ccc(Nc2nc3ccccc3nc2Nc2ccc(I)cc2)cc1 | 34% |
| O=C(CSc1nc2sc3c(c2c(=O)n1-c1ccc(Cl)cc1)CCCC3)c1ccccc1 | 13% |
| CCOc1ccccc1OCCCOc1c(C)cc(C)cc1Cl | 52% (active) |
| COc1cc(C(=O)Nc2ccc(NC(=O)c3ccccc3)cc2)cc(OC)c1OC | 10% |
| O=C(O)CCCN1C(=O)/C(=C/c2cccc(Br)c2)SC1=S | 10% |
| O=C(NC(=S)Nc1ccc2oc(-c3ccccc3)nc2c1)c1ccccc1Cl | 7% |
| O=C(Nc1ccccn1)c1ccc2c(c1)C(=O)N(c1cccc3c(N4C(=O)c5ccc(C(=O)Nc6ccccn6)cc5C4=O)cccc13)C2=O | 2% |
| Cc1ccc2oc(-c3ccc(NC(=O)/C=C\c4ccccc4)cc3)nc2c1 | 52% (active) |
| Cc1ccc(C(=O)Nc2sc3c(c2C(N)=O)CCCCCC3)cc1 | 32% |
| CCOC(=O)C1=C(C)N=c2s/c(=C\c3ccc(-c4ccc(Cl)cc4)o3)c(=O)n2C1c1ccc(OC)cc1OC (stereo unspecified) | 51% (active) |
| CC1CCN(C(=O)CCCN2C(=O)c3cccc4cccc(c34)C2=O)CC1 | 56% (active) |
| COc1cc(/C=C2\SC(=S)N(Nc3ccccc3)C2=O)ccc1O | 37% |
| CCOC(=O)c1c(C)oc2c(F)c(F)c(F)c(F)c12 | 22% |
| O=C1NC(=O)N(c2cccc3ccccc23)C(=O)/C1=C/c1ccc(O)c(O)c1 | 22% |
| CC(=O)Nc1ccc2c(c1)C(=O)OC2(c1ccc(N(C)C)cc1)c1ccc(N(C)C)cc1 | 17% |
| Cc1ccc(N2C(=O)CC(Sc3ccccc3C(=O)O)C2=O)c([N+](=O)[O-])c1 (stereo unspecified) | 0% |
| Cc1ccc(N=Cc2c(O)n(Cc3ccccc3)c(=O)[nH]c2=O)cc1 | 46% |
| O=C(NC(=S)Nc1cc(-c2nc3ccccc3s2)ccc1Cl)c1ccc(Cl)cc1 | 33% |
| COc1ccc(OCC(=O)N/N=C/c2ccc(OC)c(Br)c2)cc1 | 2% |
| CCCc1cc2c(-c3ccccc3)cc(=O)oc2cc1OCc1ccc(C(=O)O)o1 | 59% (active) |
| Fc1ccc(-c2nnc(-c3ccc(Br)o3)o2)cc1 | 6% |
| C=C(C)C(C)(C#CCN1CCCCC1)OC(C)=O (stereo unspecified) | 8% |
| O=C(NC(=S)Nc1cccc(-c2nc3ccccc3s2)c1)c1cccs1 | 7% |

Source: PubChem BioAssay AID372 (MTDP, 2006)
